Mdm2-MdmX inh: disrupts the human Mdm2-MdmX interaction | SaOS-2 split-luciferase Mdm2/MdmX complementation, luminescence | inhibition, % at 8 µM | 3% of 330,000 active | AID 485346;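 active = inhibition of at least 50% at 8 µM in the primary screen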
Target sequence (O15151 whole entry, looked up): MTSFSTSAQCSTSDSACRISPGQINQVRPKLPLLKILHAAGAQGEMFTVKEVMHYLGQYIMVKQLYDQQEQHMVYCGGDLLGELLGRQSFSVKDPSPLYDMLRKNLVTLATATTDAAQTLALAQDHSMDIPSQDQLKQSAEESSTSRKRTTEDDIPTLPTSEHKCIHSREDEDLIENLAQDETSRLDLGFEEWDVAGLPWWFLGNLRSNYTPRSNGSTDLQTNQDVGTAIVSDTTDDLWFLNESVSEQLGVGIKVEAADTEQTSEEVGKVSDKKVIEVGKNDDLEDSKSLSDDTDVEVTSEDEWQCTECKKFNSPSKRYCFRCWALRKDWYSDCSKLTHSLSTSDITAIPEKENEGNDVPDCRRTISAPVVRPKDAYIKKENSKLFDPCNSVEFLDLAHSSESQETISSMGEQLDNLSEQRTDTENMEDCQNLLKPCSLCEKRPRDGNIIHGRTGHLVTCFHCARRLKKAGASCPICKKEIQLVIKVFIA
Target sequence (Q00987 whole entry, looked up): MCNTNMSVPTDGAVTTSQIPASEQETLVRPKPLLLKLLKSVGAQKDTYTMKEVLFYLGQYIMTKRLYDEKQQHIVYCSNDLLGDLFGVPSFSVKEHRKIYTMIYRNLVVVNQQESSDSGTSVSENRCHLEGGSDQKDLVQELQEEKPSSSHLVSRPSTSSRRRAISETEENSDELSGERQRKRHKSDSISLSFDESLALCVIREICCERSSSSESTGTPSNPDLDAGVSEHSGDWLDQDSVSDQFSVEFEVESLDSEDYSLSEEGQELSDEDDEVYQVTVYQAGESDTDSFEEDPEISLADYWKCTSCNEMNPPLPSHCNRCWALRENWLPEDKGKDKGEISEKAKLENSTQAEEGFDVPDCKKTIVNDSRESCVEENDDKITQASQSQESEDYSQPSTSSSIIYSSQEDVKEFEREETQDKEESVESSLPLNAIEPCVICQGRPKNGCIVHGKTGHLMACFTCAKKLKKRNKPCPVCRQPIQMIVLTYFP
CSC inhib: cancer stem cell inhibition; AID 2717; inhibition, % at 7.5 µM; cancer stem cell-like cells viability, luminescence; 1.1% of 300,000 active; in the data active = inhibition above about 75%; inconclusive = no clear call, values can overlap the other calls; tested in HMLE shEcad cells
MPTP inh: inhibitors of mitochondrial permeability transition pore. isolated mouse mitochondria, Ca2+ swelling absorbance, 30 min. inhibition, % at 10 µM. 1.4% of 360,000 active. AID 602449;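 active = inhibition of 50% or more, scaled per plate between neutral and stimulator controls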;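 note: 0% = DMSO wells given calcium and 100% = 1 mM EGTA wells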
Beta cell apopt: blocks beta cell apoptosis; INS-1E cytokine-induced death, ATP luminescence, 48 h; percent of positive-control rescue, neutral wells zero; protection from apoptosis, % (test concentration not listed); 0.8% of 300,000 active; AID 435005;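 active = Every replicate reaches about 75%, or at least half do and their mean reaches it too, limit read from the data; inconclusive = At least half of replicates reach the limit but their mean does not; inactive = Under half of replicates reach the limit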;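 note: 0% = cytokine-treated negative control wells and 100% = positive control rescue; higher means more ATP so stronger rescue from cytokine killing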
SKKanGAS inh: blocks kanamycin growth of S. pyogenes SKKanGAS strain | inhibition, % at 7.5 µM | AID 1662 | 1.3% of 300,000 active | BacTiter-Glo, 6 h;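 active = mean replicate score, as percent of positive control median, at least 50; inconclusive = mean below 50 but one replicate at or above 50; inactive = mean and every replicate below 50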;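 note: strain carries kanamycin resistance gene driven by streptokinase promoter and grows in 40 µg/ml kanamycin; loss of luminescence reflects streptokinase promoter inhibition or plain growth inhibition; 0% = median of DMSO wells and 100% = positive control at its reference dose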
Calb FLC: affects C. albicans growth with fluconazole. 0.57% of 300,000 active. C. albicans CaCi-2 (fluconazole-resistant clinical isolate) + fluconazole, Alamar Blue growth, 48 h. AID 1979. growth inhibition, % (test concentration not listed);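 active = growth inhibition above about 58% in most replicates, limit read from the data, passing the limit was not always enough; inconclusive = exactly half the replicates above a set limit; inactive = most replicates below a set limit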;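 note: all wells also contain fluconazole at 8 µg/ml as a sub-toxic cotreatment; 0% = median of DMSO wells and 100% = median of geldanamycin control wells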
* marks the source's active call; other numbers are inactive results; ? = inconclusive; . = no result given. Rows were chosen to be rich in hits. Some 5.4% of all compounds tested hit in one or more screens of this group.

SMILES | Mdm2-MdmX inh | CSC inhib | MPTP inh | Beta cell apopt | SKKanGAS inh | Calb FLC
Cc1nc2ccc(NC(=O)COc3ccccc3[N+](=O)[O-])cc2s1 | -17.4 | . | -1.7 | 6.0 | -1.2 | -18.1
CC1=C(C#N)c2nc(N)c(C#N)c(C)c2/C1=C\c1ccc(C)cc1 | 30.3 | 31.0 | . | . | 70.6* | 11.1
COc1ccc(-c2cc3ccccc3oc2=O)cc1NC(=O)c1ccc([N+](=O)[O-])o1 | 6.2 | . | 0.9 | 82.1* | 20.2 | 6.1
Cc1c(Cc2ccccc2)sc(/N=C/c2c(O)ccc3ccccc23)c1C(N)=O | 34.5 | 97.8* | 30.0 | -3.1 | 34.6 | 48.0
Cc1cccc(C(=O)Nc2scc(-c3ccc(Br)cc3)c2C(=O)O)c1 | 22.0 | 17.2 | 11.7 | 7.1 | 89.4* | 5.6
Cc1ccc(NC(=O)COc2ccccc2)cc1Cl | -3.5 | 3.1 | 0.4 | -1.9 | -0.9 | 1.3
CCC(=O)OCCNc1cc(SCCC(=O)OC)c2nonc2c1[N+](=O)[O-] | 16.7 | -8.6 | 0.1 | 5.6 | -1.5 | -13.3
Cc1oc(C(C)(C)C)cc1C(=O)N1CCN(C(c2ccccc2)c2ccccc2)CC1 | 19.2 | 48.6 | 1.8 | 13.5 | 63.3* | 5.3
COc1cc(/C=N/N(c2ccccc2)c2ccccc2)ccc1O | 5.7 | 98.9* | 3.3 | 2.5 | 25.3 | 10.4
O=C1CC(N(CCc2ccccc2)C(=S)Nc2ccccc2)C(=O)N1c1ccccc1 (configuration not stated) | 30.0 | 78.6* | -24.3 | 3.8 | 20.8 | 2.9
Fc1ccccc1N=C1NN=C(c2ccccc2)CS1 | -174.0 | 46.5 | 0.2 | 97.4* | 66.7* | 0.0
CN1CCCC(OC(=O)c2ccccc2F)C1 (configuration not stated) | 9.4 | -13.4 | 1.5 | -6.5 | -2.9 | -9.3
Cc1cc(-n2c(SCC(=O)NCCC3=CCCCC3)nc3n[nH]c(C)c3c2=N)ccc1Cl | 35.9 | 28.8 | 0.1 | 36.9 | 8.4 | 8.5
CC(C)N(C(=O)COC(=O)c1ccc([N+](=O)[O-])cc1)c1ccccc1 | 13.2 | -9.6 | 0.2 | 0.3 | 0.0 | 6.8
COc1ccccc1NC(=S)N1CCN(C(=O)c2ccco2)CC1 | 3.4 | -7.2 | 2.0 | -0.6 | 3.7 | -5.4
O=C(Nc1cccc(Cl)c1N1CCCC1)c1cccc(-c2cc3ccccc3oc2=O)c1 | 20.0 | 84.5* | -1.4 | 10.8 | 14.0 | 12.6
Brc1ccccc1CN1CCN(Cc2c[nH]c3ccccc23)CC1 | 48.3 | 3.7 | . | 130.1* | -2.5 | 49.7
CCOc1ccc(NC(=O)CSc2nnc(Cc3ccccc3)c(=O)n2N)cc1 | 15.5 | . | 1.1 | -6.0 | 54.8* | -3.2
CC(=O)NCN1CCN(CNC(C)=O)CC1 | 1.9 | -1.3 | 0.0 | -7.3 | -0.1 | -3.9
O=C1N[C@@H](Cc2cn(S(=O)(=O)c3ccccc3)c3ccccc23)C(=O)N[C@H]1Cc1ccccc1 | -16.1 | 5.1 | 0.5 | -3.1 | 2.9 | -2.0
CN1CCN(C2=C(NS(=O)(=O)c3cccs3)C(=O)c3ccccc3C2=O)CC1 | 13.1 | 8.3 | 2.4 | 92.8* | 4.8 | 22.6
COc1cccc(N2C(N)=NC(N)=NC2(C)C)c1 | -16.2 | 1.0 | 2.0 | 4.2 | 95.2* | -2.0
CC(=O)c1c(C)[nH]c(C(=O)OCc2cccc(Cl)c2)c1C | 31.5 | 23.7 | 28.4 | 74.6* | 4.0 | 28.7
Cc1ccc(CNC(=O)CCn2ccc3cc(S(=O)(=O)N4CCCC4)ccc32)cc1 | 12.5 | 0.2 | -3.0 | -6.6 | 3.9 | -16.0
CC(=O)c1cccc(NC(=O)c2csc3c2CCCCC3)c1 | -16.6 | 2.7 | 5.6 | -4.7 | 13.6 | -33.3
SMILES | Mdm2-MdmX inh | CSC inhib | MPTP inh | Beta cell apopt | SKKanGAS inh | Calb FLC
CCOc1ccc(NC(=O)CSc2ncc(-c3ccc(F)cc3)n2Cc2ccco2)cc1 | 20.1 | 14.4 | 8.4 | 3.9 | 40.0 | -0.2
COCCNC(=O)C(=O)NCC1CCCN1S(=O)(=O)c1cccs1 (configuration not stated) | . | . | -0.8 | . | . | .
CC1CCCCC1NC(=S)NC(=O)c1sc2ccccc2c1Cl (configuration not stated) | 9.3 | 0.3 | 11.3 | -2.2 | 4.7 | -21.6
O=C(Cc1ccc([N+](=O)[O-])cc1)Nc1cccnc1 | 6.1 | -4.1 | 0.4 | 80.9* | -2.8 | -14.2
COc1ccc(CN2CCNC(=O)C2CC(=O)N(Cc2nccn2C)C(C)C)c(OC)c1 (configuration not stated) | 6.2 | -6.5 | 1.7 | -0.7 | -4.3 | 0.0
O=c1cc(O)c2c(=O)n(C3CCCCC3)c3ccccc3c2o1 | 17.2 | -3.0 | -5.2 | 4.6 | 27.2 | 1.2
Oc1ccc(C2=NN(c3ccccc3)C(c3ccc(F)cc3)C2)cc1 (configuration not stated) | 2.6 | ? | 1.7 | -1.6 | 81.0* | -8.3
CCOC(=O)Nc1nc2ccccc2s1 | -145.7 | 1.5 | -0.9 | -14.3 | 1.3 | -13.9
Cc1nn(-c2ccccc2)c(Cl)c1/C=N/NC(=O)c1ccc(NS(=O)(=O)c2cccs2)cc1 | -5.9 | 8.9 | . | 1.5 | 71.6* | 7.4
COc1cc2[nH]cc(C(=O)NCc3cccs3)c(=O)c2cc1OC | -13.9 | 10.8 | -0.9 | -7.0 | -8.7 | 0.1
Cc1cccc(/C(N)=N/OC(=O)COc2ccc(Cl)cc2)c1 | -13.3 | -2.1 | -0.6 | -3.6 | . | .
CCOC(=O)c1cc2n(c1/N=C/N(C)C)-c1ccccc1C2=O | 6.3 | 3.6 | -0.7 | 2.7 | 3.6 | 1.6
CC(C)c1nc(-c2ccccc2)c(-c2ccccc2)[nH]1 | 7.1 | -2.9 | -2.5 | 87.7* | -2.5 | -15.0
CCOC(=O)N1CCN(C(=O)c2ccc3c(=O)n(CCC4=CCCCC4)c(=S)[nH]c3c2)CC1 | 11.8 | -14.7 | -0.5 | 3.0 | 67.4* | 1.0
COc1cc(NC(=O)c2ccc([N+](=O)[O-])o2)ccc1NC(=O)c1cccs1 | 24.5 | 50.3 | 1.0 | 77.7* | 22.1 | -3.9
Cc1ccc(Nc2cc(C)c3ccc(O)cc3n2)cc1C | -2.4 | 86.5* | 6.6 | -0.3 | -5.4 | 11.7
C=CCN=C(NC#N)SCc1ccccc1Cl | -4.2 | -0.7 | 1.8 | -2.1 | . | .
C=CCNc1nc(-c2c(C)nc3sccn23)cs1 | 9.7 | 4.9 | 8.8 | 3.8 | -12.2 | -1.1
COc1cccc(C(=O)Oc2ccc(/C=N/Nc3ccc(C(=O)O)cc3)cc2OC)c1 | -24.2 | -5.8 | -1.0 | -5.3 | 54.7* | 46.1
c1cncc(-c2nnc(-c3cccnc3)nn2)c1 | 32.6 | 9.6 | 1.5 | 108.2* | 17.4 | 20.8
COc1ccccc1Nc1nc(NCCO)c2ccccc2n1 | -11.6 | . | . | . | 0.2 | -3.3
COc1ccc(-c2ccc(C#N)c(SCC(=O)NCCc3ccccc3)n2)cc1OC | -1.8 | 7.3 | 0.9 | 7.8 | . | .
O=C(CSc1nnc(-c2ccc3c(c2)OCO3)o1)Nc1ncc(C(F)(F)F)cc1Cl | 13.1 | ? | -11.3 | -5.0 | 98.1* | 66.4
O=C(NCC1CCCO1)c1cc2n(n1)C(C(F)(F)F)CC(c1ccc(Br)cc1)N2 (configuration not stated) | 12.7 | 0.7 | 1.1 | -29.6 | 0.4 | 92.8*
O=C(Nc1ccc(S(=O)(=O)Nc2ncccn2)cc1)c1ccc(Cl)c([N+](=O)[O-])c1 | 13.9 | . | 0.6 | . | 3.1 | -3.4
COc1ccc(NC(=O)CSc2nc3ccsc3c(=O)n2CCC(=O)O)cc1 | . | . | -1.4 | . | . | .
COc1ccccc1-c1cnc(C(O)c2ccc(Cl)c(Cl)c2)[nH]1 (configuration not stated) | . | . | 4.3 | . | . | .
